Sm TGR inh: qHTS Assay for the Inhibitors of Schistosoma Mansoni Peroxiredoxins | purified TGR, DTNB reduction, TNB absorbance 405 nm | Potency, µM (doses to about 114 µM), inactives show at the highest dose activity change, negative = inhibition, usual class: inhibitors | hit rate 3% among 360,000; active = well fitted inhibition curve with a large enough effect; inconclusive = small, poorly fitted or top-dose-only effect; inactive = no such curve, though single readings can be large or run the other way; also: % is scaled to controls: 0 for no effect and ±100 for the full control effect; nearly all actives have a fitted effect of over 60% in size
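TGR 20 nM + NADPH 100 uM (dispensed conc.), cpd preinc 15 min RT; start with NADPH (500 uM addition) then DTNB (15 mM addition). Kinetic TNB absorbance, 405 nm filter. Four-parameter Hill fit across titration.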
SARS PLpro yeast: qHTS of Yeast-based Assay for SARS-CoV PLP. S. cerevisiae expressing SARS-CoV PLpro, growth rescue. Potency, µM (highest dose often 32.9 µM), for inactives: top-dose activity, positive = growth rescue, actives largely listed as activators. hit rate 0.19% among 330,000. AID 485353, 2010; calls by dose curve; also: 0% is about no effect; nearly all actives have a fitted effect of over 55% in size
* = called active by the depositor; ? = inconclusive; nt = no result shown. Only some compounds are listed: those with a hit (about 3% of all), similar ones and a draw of the others. Potency is read from the fitted curve at half-maximal effect.

SMILES	Sm TGR inh	SARS PLpro yeast
CCOc1ccccc1NC(=O)c1ccc([N+](=O)[O-])cc1	-1%	0%
Cc1ccc(NC(=O)c2noc(C(C)C)c2[N+](=O)[O-])cc1	40µM*	0%
CN(C)c1ccc(/C=C2\CCC/C(=C\c3ccccc3)C2=O)cc1	-26%	-29%
O=C(NNc1ccccn1)C(c1ccccc1)c1ccccc1	-3%	0%
COc1cc(CN2CCC(C(=O)N3CCCC(C)C3)CC2)cc(OC)c1O (centres undefined)	10µM*	4%
O=C(CC1SC(=O)N(c2ccccc2)C1=O)Nc1ccccc1 (centres undefined)	?	-17%
CC[C@]1(c2ccccc2C)ON(c2ccccc2C(F)(F)F)C1=O	56µM*	-7%
Cc1cc(C(=O)c2ccccc2)c(NC(=O)CCl)s1	7.9µM*	4%
c1ccc(CN=C2NN=C(c3ccccc3)CS2)cc1	-17%	2%
C[C@H]1CN=C2N(CCNC(=O)CCC3CCCCC3)[C@H](Cc3ccc(O)cc3)CN21	-27%	1%
CCOc1ccc(N2C(=O)CC(Sc3ncccn3)C2=O)cc1 (centres undefined)	?	-11%
COC(=O)N/N=C/c1ccc([N+](=O)[O-])o1	?	5%
O=c1[nH]c(=O)n(CCC2=CCCCC2)c(O)c1/C=N/Nc1cccc2ccccc12	20µM*	-1%
C/C=C/C=C\C(=O)Nc1cccc(C2=NOC3(C2)C[C@@H](C(N)=O)N(C(=O)/C(C)=C/C)C3)c1 (some centres undefined)	2.5µM*	0%
C#CCNC(=O)C1=C[C@H](c2cn(C(C)=O)c3ccccc23)C[C@H](OCc2ccc(CO)cc2)O1	?	0%
CC1(C)CC(CCNS(=O)(=O)c2ccccc2)(c2ccccc2)CCO1 (centres undefined)	-16%	25%
Cc1nc2c3cccnc3nn2c(C)c1CCC(=O)NCc1ccccc1Cl	-10%	nt
CCN(CC)S(=O)(=O)c1nnc(NC(=O)COc2cccc(C)c2)s1	-5%	nt
C=CCOC(=O)C(=O)/C=C/c1csc2ccccc12	28µM*	-7%
Cc1cc(C)nc(/N=C(\N)N2CCCCC2)n1	45µM*	-1%
CCS(=O)(=O)N1CCC2(CC1)OC(=O)C(C)=C2C(=O)NCc1ccccc1C	6%	nt
CCOC(=O)C(N)CSC1CC(=O)N(c2ccc(OC)cc2)C1=O (centres undefined)	32µM*	23%
CCOC(=O)CC(=O)CSc1nc2ccsc2c(=O)n1Cc1ccccc1	3%	nt
COc1cc2[nH]c(=O)n(Cc3ccc(C(=O)N4CCN(c5cccc(C)c5C)CC4)cc3)c(=O)c2cc1OC	-10%	nt
CCOC(=O)C(CC)n1nc(C)c2c(C)n(-c3ccc(C)cc3)nc2c1=O (centres undefined)	-5%	nt
SMILES	Sm TGR inh	SARS PLpro yeast
COc1ccc(N2CCN(C(=O)CSc3nc(-c4ccc(C(C)C)cc4)no3)CC2)cc1	2%	nt
Cc1ccc2cc3cc(C(=O)N(C)c4ccccc4C)oc3nc2c1	1%	nt
Cn1c(=O)[nH]c(=O)c2c1nc(SCCC(=O)O)n2Cc1cccc(Br)c1	-3%	11%
Cc1ccc(-n2c3c(cc(C(=O)Nc4cccc(Cl)c4)c2=O)C(=O)CC(C)(C)C3)cc1	34%	nt
CC(C)N1C(=O)S/C(=C/c2ccc3c(c2)n(C)c(=O)n3C)C1=O	7%	6%
O=C1CC(/C=C/c2ccccn2)=Nc2ccccc2N1	?	-1%
COc1ccc(NC(=O)c2oc3ccccc3c2NC(=O)Cc2coc3c(C)c(C)ccc23)cc1	-2%	nt
Cc1c(S(=O)(=O)c2ccccn2)c(N)n(Cc2ccccc2Cl)c1C	2µM*	0%
Cc1c(C#N)c(NC(=O)CCl)n(Cc2ccc(F)cc2)c1C	4.5µM*	2%
C#CCOCCOCCOCCNc1nc(N2CCN(C(=O)CCCCCCCCCCNC(=O)[C@H](CO)n3cc(CCCSC)nn3)CC2)nc(N2CCN(C(=O)CCCCCCCCCCNC(=O)[C@@H]([C@H](C)O)n3cc(C)nn3)CC2)n1	45µM*	-4%
O=C(Cc1cccs1)N/N=C/C=C/c1ccco1	4µM*	-1%
COC(=O)c1ccc(OCC2c3cc(OC)c(OC)cc3CCN2C(=O)Cc2ccccc2)cc1 (centres undefined)	1%	nt
CC1CCN(C(=O)c2c(NC(=O)c3ccccc3F)sc3c2CCC(C(C)(C)C)C3)CC1 (centres undefined)	14%	nt
CCOc1ccc(NS(=O)(=O)c2ccc(C(=O)NCC(c3cccs3)N3CCOCC3)cc2)cc1 (centres undefined)	-1%	2%
COc1cc2c(C(=O)N3CCN(c4ccc(C)cc4)C(C)C3)cn(CC(C)C)c(=O)c2cc1OC (centres undefined)	-1%	nt
Clc1ccc(CN2CCC(CNc3ncnc4onc(-c5ccc(Cl)cc5)c34)CC2)cc1	0%	nt
CC(=O)N1CCCc2cc(S(=O)(=O)N3CCCC(C(=O)NC(C)C)C3)ccc21 (centres undefined)	2%	nt
CCc1ccc2[nH]cc(S(=O)(=O)c3ccc(C(C)C)cc3)c(=O)c2c1	-5%	nt
O=C1CC(c2ccccc2)CC(=O)C1CS(=O)(=O)c1ccccc1 (centres undefined)	0.71µM*	-3%
O=C(Cc1ccccc1)NCc1ccc2c(c1)OCO2	10%	17%
N#CCNC1CC(=O)N(c2ccc(F)cc2)C1=O (centres undefined)	7.1µM*	-21%
Cc1ccc(NC(=O)CCC(=O)c2cccs2)nc1	50µM*	0%
O=C1CC(C(=O)Nc2cc(Cl)ccc2Cl)n2ncnc2N1 (centres undefined)	22µM*	-1%
O=C(N/N=C/c1cccc([N+](=O)[O-])c1)C1COc2ccccc2O1 (centres undefined)	8%	-6%
O=C(O)CCSC1CC(=O)N(c2ccccc2)C1=O (centres undefined)	?	-4%
SMILES	Sm TGR inh	SARS PLpro yeast
COc1ccc(S(=O)(=O)NCCc2csc(-c3ccc(F)cc3)n2)cc1	5%	nt
Cc1cc(C)c2c(-n3cccc3)c(C(=O)NCCCN3CCCCC3)sc2n1	-5%	nt
Cc1ccc(CNC(=O)c2sc3nc4n(c(=O)c3c2C)CCCCC4)cc1	-13%	nt
Cc1ccc(C)c(N2CCN(Cc3csc(C)c3)CC2)c1	0%	nt
Cc1c(N=Nc2c(O)n(C)c(=O)n(C)c2=O)c(=O)n(-c2ccccc2)n1C	0%	-5%
COc1cc(NC(=S)NC2CC2)c(OC)cc1Cl	40µM*	?
CCN(CC)C(=O)c1ccccc1NC(=O)c1cccc(S(=O)(=O)N(CC)CC)c1	-4%	-6%
Cc1cccc2cc(CN(Cc3ccco3)C(=O)c3ccncc3)c(=O)[nH]c12	32µM*	-2%
CCOc1cc(C(=O)NC(=S)Nc2ccc(Cl)c(C(=O)O)c2)cc(OCC)c1OCC	32µM*	1%
CCn1c(=O)n(-c2ccc3c(c2)OCO3)c2nc(-c3ccc(C(C)C)cc3)nc(C(N)=O)c21	-12%	nt
COC(=O)c1cc(OC)c(OC)cc1NC(=O)c1ccco1	0%	0%
CCOc1cc2[nH]c(=O)n(Cc3ccc(C(=O)N4CCN(c5cccc(Cl)c5)CC4)cc3)c(=O)c2cc1OCC	-2%	nt
O=[N+]([O-])c1cc(S(=O)(=O)N2CCCCCC2)ccc1F	22µM*	-70%
CCc1cccc(-n2nnc(S(=O)(=O)c3ccc(OC)cc3)c2C)c1	6%	nt
COc1ccc(-c2cc3ccc(O)c(CN4CCOCC4)c3oc2=O)cc1OC	-3%	nt
CCN(CC)c1ccc(-c2nc(-c3ccncc3)no2)cc1[N+](=O)[O-]	-4%	nt
Clc1ccccc1Nc1ncnc2c1nc1n2CCCCC1	24%	nt
COc1ccc(NC(=O)NCc2cccn2Cc2ccc(F)cc2)cc1OC	2%	nt
O=S(=O)(c1cccc2ccccc12)N1CCN(c2ccc(Cl)c(Cl)c2)CC1	8%	nt
